Test systems include MOLT-4 leukemia; SR leukemia; OVCAR-8 ovarian; OVCAR-5 ovarian; OVCAR-4 ovarian; SK-OV-3 ovarian; IGROV1 ovarian; OVCAR-3 ovarian; HS 578T breast; NCI/ADR-RES ovarian; T-47D breast; MDA-MB-435 melanoma; SW-620 colon; MCF7 breast; HCT-116 colon; HCC-2998 colon; KM12 colon; RPMI-8226 leukemia; BT-549 breast.
Common to all, as to experiment: NCI-60 one-dose screen, 48 h (100 = growth as untreated, 0 = no growth, -100 = all killed)
Common to all, as to conditions: 10 µM unless noted

The panel holds about 83,000 compounds, 20% with a hit somewhere; the sample as a whole holds those more often.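 Growth was measured after 48 h exposure to one concentration of compound in 96-well plates. Values under 10 count as active.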 Unmarked numbers belong to inactive results. Activity calls are given as the source filed them.

For the molecule `Cc1c2ccncc2c(C)c2c1[nH]c1ccccc12`, the growth is -24.4% (active) in the assay with MOLT-4 leukemia; -12.8% (active) in the assay on SR leukemia; -14.2% (active) in the assay on OVCAR-8 ovarian; -90.8% (active) with OVCAR-5 ovarian; -29.7% (active) in the assay with OVCAR-4 ovarian; -4.52% (active) with SK-OV-3 ovarian. Also, the growth with IGROV1 ovarian was -66.2% (active); in the assay on OVCAR-3 ovarian it was -86% (active); in the assay with HS 578T breast it was -47.3% (active); in the assay with NCI/ADR-RES ovarian it was -46.9% (active); in the assay with T-47D breast it was -56.1% (active); in the assay on MDA-MB-435 melanoma, -89.6% (active). Moreover, the growth was -64.1% (active) in the assay with SW-620 colon; -15.9% (active) with MCF7 breast; -57% (active) with HCT-116 colon; -96.8% (active) with HCC-2998 colon; -69.3% (active) in the assay with KM12 colon.
Turning to `C[C@]12CC[C@@H](OC(=O)N(CCCl)N=O)C[C@@H]1CC[C@@H]1[C@@H]2CC[C@]2(C)C(=O)CC[C@@H]12`, the growth in the assay on MOLT-4 leukemia was 29.1%; in the assay with RPMI-8226 leukemia it was 21.7%; in the assay on OVCAR-8 ovarian, 58.1%; in the assay on OVCAR-5 ovarian, 114%; with OVCAR-4 ovarian, 73%; with SK-OV-3 ovarian, 21.2%. Further, the growth with IGROV1 ovarian is -13.9% (active); with HS 578T breast it was 81.6%; with NCI/ADR-RES ovarian it was 42.9%; with T-47D breast, 33.8%; in the assay with BT-549 breast, 76.8%; in the assay on MDA-MB-435 melanoma, 64.5%. Also, the growth in the assay on SW-620 colon is 52.9%; in the assay on MCF7 breast it was 29.9%; in the assay with HCT-116 colon, 47.5%; in the assay with HCC-2998 colon, 53.6%; in the assay on KM12 colon, 24.5%.
For the molecule `CC1=CC(=O)CCC12CCOC2=O` (configuration not stated), the growth is 107% with MOLT-4 leukemia; 88.3% with RPMI-8226 leukemia; 100% in the assay with OVCAR-8 ovarian; 96.7% in the assay with OVCAR-5 ovarian; 101% with SK-OV-3 ovarian; 108% in the assay on IGROV1 ovarian. Also, the growth is 106% in the assay on OVCAR-3 ovarian; 88.4% in the assay on HS 578T breast; 94.7% in the assay on NCI/ADR-RES ovarian; 90.5% in the assay on BT-549 breast; 95.5% with MDA-MB-435 melanoma; 98.6% in the assay on SW-620 colon. For the same molecule, the growth with MCF7 breast was 97.4%; with HCT-116 colon it was 102%; in the assay with HCC-2998 colon, 102%; in the assay on KM12 colon, 104%.
Take `COc1ccc(N)cc1OC`: the growth in the assay with MOLT-4 leukemia is 112%; in the assay with RPMI-8226 leukemia, 104%; in the assay with OVCAR-8 ovarian, 115%; in the assay on OVCAR-5 ovarian, 104%; with OVCAR-4 ovarian it was 96.8%; in the assay on SK-OV-3 ovarian, 113%. Also, the growth in the assay on IGROV1 ovarian was 107%; in the assay with OVCAR-3 ovarian, 108%; in the assay with HS 578T breast, 116%; in the assay on NCI/ADR-RES ovarian, 107%; with T-47D breast it was 100%; with BT-549 breast, 99.8%. For the same molecule, the growth in the assay with MDA-MB-435 melanoma was 103%; with SW-620 colon it was 109%; with MCF7 breast, 102%; with HCT-116 colon, 103%; in the assay on HCC-2998 colon, 111%; in the assay on KM12 colon it was 100%.
Turning to `C[C@H](O)CCC(=O)c1ccoc1`, the growth in the assay with MOLT-4 leukemia is 98.2%; with RPMI-8226 leukemia, 97.8%; in the assay with OVCAR-8 ovarian, 97.7%; in the assay on OVCAR-5 ovarian, 106%; in the assay with OVCAR-4 ovarian it was 117%; in the assay on SK-OV-3 ovarian it was 113%. Further, the growth in the assay on IGROV1 ovarian was 113%; in the assay on OVCAR-3 ovarian, 109%; in the assay with HS 578T breast, 97.1%; in the assay with NCI/ADR-RES ovarian it was 102%; in the assay with T-47D breast it was 108%; in the assay on BT-549 breast it was 118%. For the same molecule, the growth with MDA-MB-435 melanoma was 112%; in the assay with SW-620 colon, 105%; with MCF7 breast, 98.6%; with HCT-116 colon, 106%; in the assay with HCC-2998 colon, 102%; in the assay with KM12 colon, 104%.
In the case of `COC1C(O)CC(OC2CC(Oc3cc4cc5c(c(O)c4c(O)c3C)C(=O)[C@@H](OC3CC(OC4CC(OC6CC(C)(O)C(OC(C)=O)C(C)O6)C(O)C(C)O4)C(O)C(C)O3)[C@H]([C@H](OC)C(=O)[C@@H](O)[C@@H](C)O)C5)OC(C)C2OC(C)=O)OC1C` (some centres not stated), the growth is 1.77% (active) in the assay with MOLT-4 leukemia; 1.63% (active) in the assay with SR leukemia; -30.8% (active) in the assay on RPMI-8226 leukemia; -67% (active) in the assay with OVCAR-5 ovarian; 4.26% (active) in the assay on OVCAR-4 ovarian; 12.2% in the assay on SK-OV-3 ovarian. The growth is -23.8% (active) in the assay with IGROV1 ovarian; -9.73% (active) in the assay with OVCAR-3 ovarian; -33.9% (active) with NCI/ADR-RES ovarian; -7.93% (active) in the assay on T-47D breast; -68.3% (active) with BT-549 breast; -100% (active) in the assay on MDA-MB-435 melanoma. In addition, the growth in the assay with SW-620 colon is -16.1% (active); in the assay with MCF7 breast, -18.4% (active); in the assay with HCT-116 colon it was 0.84% (active); in the assay on KM12 colon, -34.6% (active).
For the molecule `COc1c(O)cc2c(c1OC)-c1ccc(SC)c(=O)cc1C(NC(C)=O)CC2` (configuration not stated), the growth with MOLT-4 leukemia was 9.41% (active); with SR leukemia it was 5.8% (active); with RPMI-8226 leukemia, 0.467% (active); with OVCAR-5 ovarian, 41.9%; in the assay on OVCAR-4 ovarian, 16.8%; with SK-OV-3 ovarian it was 35.2%. Also, the growth with IGROV1 ovarian was -44.2% (active); in the assay with OVCAR-3 ovarian it was -34.3% (active); in the assay on HS 578T breast it was 16%; with NCI/ADR-RES ovarian, -1.28% (active); in the assay on T-47D breast, 81.9%; with BT-549 breast it was -9.83% (active). In addition, the growth was -47.2% (active) in the assay on MDA-MB-435 melanoma; 22.9% in the assay with SW-620 colon; 13.3% in the assay on MCF7 breast; 4.98% (active) in the assay on HCT-116 colon; -21.5% (active) in the assay with HCC-2998 colon; -41.1% (active) with KM12 colon.
Take `Cn1cc(C(=O)C[n+]2ccccc2)c2ccccc21`: the growth is 103% with MOLT-4 leukemia; 98.2% with RPMI-8226 leukemia; 114% in the assay with OVCAR-8 ovarian; 105% in the assay with OVCAR-5 ovarian; 90.4% in the assay on OVCAR-4 ovarian; 101% in the assay on SK-OV-3 ovarian. In addition, the growth is 103% in the assay on IGROV1 ovarian; 109% in the assay with OVCAR-3 ovarian; 96.8% with HS 578T breast; 100% with NCI/ADR-RES ovarian; 86.9% in the assay with T-47D breast; 95.3% with BT-549 breast. Moreover, the growth is 105% with MDA-MB-435 melanoma; 106% in the assay with SW-620 colon; 101% in the assay on MCF7 breast; 97.5% with HCT-116 colon; 106% with HCC-2998 colon.
